HT1080NT lethal – qHTS for induction of synthetic lethality in tumor cells producing 2HG: qHTS for the HT-1080-NT fibrosarcoma cell line; 1.6% of 360,000 active; AID 686970, 2013; HT-1080-NT fibrosarcoma viability, CellTiter-Glo ATP luminescence, 48 h; Potency, µM (titrated, usually from 46.1 µM), for inactives: top-dose activity, negative = less viability, most hits filed as cytotoxic;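 further: NT is the 2HG producing partner of a matched IDH1 knockdown line; 0% = DMSO-treated cells and -100% = media-only wells without cells; nearly all actives have a fitted effect of over 55% in size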
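Read-out is CellTiter-Glo luminescence after 10 minutes at room temperature, following 48 hours' compound treatment of HT-1080-NT cells (750 cells/well, RPMI, 5% FBS, 37 degrees C).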
TGFb inhibitor – qHTS for Inhibitors of TGF-b; HepG2 CAGA-GFP TGF-b/SMAD3 reporter, GFP fluorescence, 18 h; TGF-beta stimulated, 500 pg/mL final; Potency, µM (highest dose often 46.1 µM), without a hit: at the highest dose activity, negative = inhibition, actives largely listed as inhibitors; 1.2% of 410,000 active; further: on the % scale 0 is the no-effect control and ±100 the full control effect; nearly all actives have a fitted effect of over 65% in size
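Using HEPG2 CAGA-GFP reporter cells at 1000 cells/well, we pinned test compounds, stimulated with recombinant TGF-beta (500 pg/mL final) and measured total well GFP after 18 h.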
HepG2 tox – qHTS for Inhibitors of TGF-b: Cytotox Counterscreen; Potency, µM (top dose mostly 46.1 µM), for inactives: top-dose activity change, negative = cytotoxicity, most hits filed as cytotoxic; 0.76% of 410,000 active; HepG2 CAGA-GFP viability, ATP luminescence, 18 h
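HepG2 CAGA-GFP cells (1000/well, DMEM with 1% FBS) received compound, then TGF-beta at 500 pg/mL final, and were incubated 18 hours at 37 degrees C. Viability was read by CellTiter-Glo luminescence. Media-only wells were set as complete cell-killing and DMSO as no toxicity.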
S2 tox – Viability Counterscreen for Primary qHTS for Inhibitors of ATXN expression | S2 cells (HEK-293 line with an ATXN2-luciferase reporter) viability, CellTiter-Fluor protease fluorescence, 24 h | Potency, µM (series often up to 56.7 µM), most hits filed as cytotoxic | 0.49% of 400,000 active | AID 651635, 2014; further: nearly all actives have a fitted effect of over 40% in size
HT1080 IDH1KD tx – qHTS for induction of synthetic lethality in tumor cells producing 2HG: qHTS for the HT-1080-IDH1KD cell line; 2% of 360,000 active; Potency, µM (top dose mostly 46.1 µM), for the others: top-dose activity, negative = toxicity, actives largely listed as cytotoxic; HT-1080 IDH1 knockdown viability, ATP luminescence, 48 h;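 further: 0% = DMSO wells and -100% = cell-free medium wells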
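HT-1080-IDH1KD cells (IDH1 knocked down), 750/well in RPMI with 5% FBS, treated with compound 48 h at 37 degrees C. Viability by CellTiter-Glo luminescence, normalised to DMSO and no-cell wells; concentration-response curves classed.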
ATXN2 expr inh – Primary qHTS for Inhibitors of ATXN expression | HEK-293 ATXN2-luciferase reporter, luminescence, 24 h | Potency, µM (highest dose often 57 µM), for inactives: at the highest dose activity change, negative = inhibition, hits mostly inhibitors | 0.72% of 360,000 active; further: on the % scale 0 is the no-effect control and ±100 the full control effect; nearly all actives have a fitted effect of over 55% in size
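ATXN2-luciferase reporter cells (luciferase flanked by upstream and downstream ATXN2 gene portions) were treated 24 h at 37 °C with compounds at up to 57 uM. SteadyGlo luminescence gave expression; GF-AFC fluorescence gave viability.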
An asterisk follows results filed as active; i = inactive; u = inconclusive; x = no result given; ! = repeats disagree; [ ] = remark or other dose. Rows were chosen to be rich in hits. Some 3.9% of all compounds tested hit in one or more screens of this group. The call rests on the fitted dose curve; in most records, active means well fitted curve in the direction sought with a large enough effect; inconclusive means small, poorly fitted or top-dose-only effect, or another doubt; inactive means no such curve, though single readings can be large; an effect the other way counts as inactive or inconclusive. Potency means the concentration at half of the fitted maximal effect.

SMILES | HT1080NT lethal | TGFb inhibitor | HepG2 tox | S2 tox | HT1080 IDH1KD tx | ATXN2 expr inh
CC(Oc1ccc(Cl)cc1Cl)C(=O)NNC(=O)c1cccnc1 (configuration not stated) | -12% | 1% | -7% | u | 4% | -22%
Cc1nc2cc(C(=O)NCCC3=CCCCC3)ccc2n1-c1ccc(Br)cc1 | x | u | -28% | u | x | u
CCOc1cc(/C=C/C(=O)c2ccc(O)cc2)ccc1OCC(=O)N(C)C | -23% | 12% | -9% | u | u | -17%
Clc1ccc(C[n+]2cc(-c3ccccc3)n3c2CCCCC3)c(Cl)c1 | 15µM* | u | -31% | u | 16µM* | u
COc1cc(=O)n2c(c1C(=O)N(C)Cc1ccsc1)CCN(Cc1c(C)nc3sccn13)CC2 | x | x | x | i | x | x
COc1cc(C(=O)Nc2ccc3c(c2)Cc2ccccc2-3)cc(OC)c1OC | -2% | -10% | -15% | u | -13% | x
CCc1ccc(NC(=O)CSc2nc3ccsc3c(=O)n2C(C)CC)cc1 (configuration not stated) | x | 0% | -24% | x | x | x
Cc1ccc(-n2c(-c3cccc(C)c3)n[nH]c2=S)cc1 | u | -3% | 14% | i | 10µM* | 16%
Cc1ccc(S(=O)(=O)Nc2ccc(-c3nc4ccc(C)cc4s3)cc2)cc1 | 0% | u | 10µM* | i | -21% | 5%
O=C(OC1CCCCC1)c1ccc(NC(=O)C2CCCCC2)cc1 | u | u | -19% | i | u | 16%
O=C(COc1ccc(F)cc1)Nc1nnc(S(=O)(=O)N2CCc3ccccc32)s1 | x | 13µM* | -29% | i | x | -5%
Cc1cc(Nc2cccc(C(F)(F)F)c2)nc2ccc(NC(=O)c3cncc(Br)c3)cc12 | x | u | 10µM* | x | x | x
CC[C@H](C)[C@@H]1NC(=O)[C@H]([C@@H](C)CC)NC(=O)[C@@H](CC(C)C)NC(=O)[C@H](Cc2ccccc2)NC(=O)[C@H](Cc2ccccc2)NC(=O)[C@@H]2CCCN2C(=O)[C@@H]2CCCN2C(=O)[C@H](C(C)C)NC(=O)[C@H](CC(C)C)NC1=O | u | -8% | -3% | 28µM* | u | u
COc1ccc(C(=O)NCCc2nnc3n2CCN(CC2CC=CCC2)CC3)cc1 (configuration not stated) | x | x | x | i | x | x
COC(=O)c1c(OCc2ccccc2)cc(=O)n2c1CCN(Cc1cccc(C)n1)CC2 | x | x | x | i | x | x
Cc1cc(C=c2sc3nc4ccccc4n3c2=O)c(C)n1-c1ccccc1 | x | x | x | x | x | 0.24µM*
C(=N\Nc1nc2ccccc2s1)/c1cccs1 | 10µM* | u | -25% | i | 11µM* | 43%
Cc1cc(C)nc(N/N=C/c2sccc2C)n1 | -11% | -7% | -50% | i | 1% | 30%
CCCN1CNc2c(c(=O)[nH]c(=S)n2CCc2cccc(C)c2C)C1 | 10% | x | x | x | 13% | x
COC(=O)c1ccc(-n2c(C)cc(C(=O)COC(=O)C3=COCCO3)c2C)cc1 | 13% | 0% | 1% | i | 15% | 12%
O=C(NCc1ccc(Cl)cc1)C(=O)NCC(c1ccco1)S(=O)(=O)c1cccs1 (configuration not stated) | x | -8% | 4% | x | x | x
CCOC(=O)c1ccc(Oc2cc(C)nc(SC)n2)cc1 | 16µM* | -13% | 7% | u | 15µM* | -32%
COCc1ccc(C(=O)Nc2cccc(S(=O)(=O)N(C)c3ccccc3)c2)cc1 | 6.5µM* | 1% | -4% | u | -16% | -5%
Cc1c(C(=O)NCC2(N3CCOCC3)CCCCCC2)cnn1-c1nccc(-c2ccccc2F)n1 | x | x | x | i | x | x
CC[C@H]1OC(=O)[C@H](C)[C@@H](O[C@H]2C[C@@](C)(OC)[C@@H](O)[C@H](C)O2)[C@H](C)[C@@H](O[C@@H]2O[C@@H](C)C[C@H](N(C)C)[C@@H]2O)[C@](C)(O)C[C@@H](C)C(=O)[C@H](C)[C@@H](O)[C@]1(C)O | x | x | x | x | x | -1%
SMILES | HT1080NT lethal | TGFb inhibitor | HepG2 tox | S2 tox | HT1080 IDH1KD tx | ATXN2 expr inh
O=C(C[N+]12CCCc3cccc(c31)CCC2)c1ccc2ccccc2c1 | x | -28% | -8% | x | x | x
Cc1cccc(NS(=O)(=O)c2ccc3c(c2)CCN3C(=O)C2CCC2)c1 | x | u | -18% | u | x | u
COc1cc2c(C(=O)N(C)c3cc(Cl)ccc3OC)cn(CC(C)C)c(=O)c2cc1OC | x | u | -36% | i | x | u
Cn1c(=O)c2c(-c3ccc(Br)cc3)n(CCc3ccccc3)cc2n(C)c1=O | x | 10µM* | -54% | u | x | u
COc1ccc(-c2cc(-c3ccc(Cl)cc3)n[nH]2)c(O)c1 | -4% | u | -49% | i | 3% | 102%
CC(=O)NC(c1ccccc1)c1cc(Cl)c2cccnc2c1O (configuration not stated) | u | u | -17% | i | u | 7.9µM*
CCN1CCN(C(=O)c2cnn(-c3ncc4c(n3)-c3ccccc3CCC4)c2COC)CC1 | x | x | x | i | x | x
Cc1ccc2nc(N)[nH]c(=O)c2c1Sc1ccncc1 | x | x | x | i | x | 13µM*
